PubChem BioAssay
Unmarked numbers belong to inactive results. No rule for the calls is given here.

Biological target: Pantothenate synthetase (Mycobacterium tuberculosis (strain ATCC 25618 / H37Rv)) (UniProt P9WIL5)
Test: Coupled enzyme confirmation of inhibitors against recombinant Mtb PanC (AID 375);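 also: 0% = full reaction with vehicle and 100% = no enzyme background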
Details: coupled enzyme assay; at 10 µM, hits give high values

Pantothenate synthetase (Mycobacterium tuberculosis (strain ATCC 25618 / H37Rv)), sequence (P9WIL5 whole entry, looked up): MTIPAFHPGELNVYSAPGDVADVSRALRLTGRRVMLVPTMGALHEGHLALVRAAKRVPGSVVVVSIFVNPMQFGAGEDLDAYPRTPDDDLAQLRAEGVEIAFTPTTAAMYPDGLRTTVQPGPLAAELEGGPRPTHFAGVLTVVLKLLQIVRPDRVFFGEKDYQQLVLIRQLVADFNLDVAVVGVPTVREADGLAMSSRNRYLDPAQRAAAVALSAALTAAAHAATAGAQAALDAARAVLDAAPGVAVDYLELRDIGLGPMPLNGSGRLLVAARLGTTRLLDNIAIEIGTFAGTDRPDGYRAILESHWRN

Structure (SMILES)	inhibition [%]
CCc1ccccc1OCCCCCNCCO	3
CCN(CCO)C(=O)CC(c1ccccc1)c1cc(Br)ccc1O (stereo not given)	5
Cc1cc(C)n(-c2nnc(C)n2/N=C/c2ccco2)n1	1
CC(=O)Oc1cccc2c1C(=O)c1c(OC(C)=O)cc(C(=O)O)cc1C2=O	2
COc1ccccc1N1CCN(C(=O)c2cc(-c3ccc(Cl)c(Cl)c3)on2)CC1	0
O=C(c1ccc2c(c1)OCO2)N1CCCN(C(=O)c2ccc3c(c2)OCO3)CC1	0
CN1CCc2nc(SCCOc3ccccc3)c(C#N)cc2C1	0
O=C(O)CCC(=O)NC1CCCCC1NC(=O)CCC(=O)O (stereo not given)	0
COc1ccccc1-c1c(C)nn2c(N3CCC4(CC3)OCCO4)cc(C)nc12	5
OCCN1CCN(CC(O)COc2ccc3ccccc3c2)CC1 (stereo not given)	0
CCNc1ccc(C(=O)OCC)cc1NC(=O)c1cc(S(=O)(=O)N2CCOCC2)ccc1C	2
O=C(Cc1cccs1)Nc1ccccc1C(=O)O	4
COc1ccccc1-c1nnc(NC(=O)c2ccc(S(=O)(=O)N(C)Cc3ccccc3)cc2)o1	0
C[C@]12CCC(=O)C=C1CC[C@@H]1[C@@H]2CC[C@@]2(C)[C@H]1CC[C@]2(O)C(=O)CO	0
N#Cc1c(NC(=O)COC(=O)C2CC3C=CC2C3)oc(-c2ccccc2)c1-c1ccccc1 (stereo not given)	1
O=C(COC(=O)CCC(=O)c1cccs1)NCc1ccco1	0
CN(Cc1nc(-c2ccncc2)no1)S(=O)(=O)c1ccc(Br)cc1	2
CCC(=O)c1ccc(OCC(=O)N2CCc3cc(OC)c(OC)cc3C2)cc1	0
COc1ccccc1CNC(=O)C1CCN(S(=O)(=O)N2CCCCC2)CC1	0
c1ccc(Nc2ccccc2Nc2ccccn2)nc1	0

Structure (SMILES)	inhibition [%]
CN(Cc1cnn(C)c1)C(=O)c1cc2ccccc2oc1=O	3
CCn1c(COc2cccc3ccccc23)nnc1SCC(N)=O	9
CCOC(=O)C1=C(N)OC2=C(C(=O)CC(C)(C)C2)C1c1ccoc1 (stereo not given)	0
COc1cccc2cc(C(=O)N3CCc4ccccc43)c(=O)oc12	1
Cc1oc2nc(SCCCC(=O)NCCCO)nc(N)c2c1C	2
COc1ccc(OC)c(NC(=O)C2CCN(c3cc(-c4ccccc4)nc4ncnn34)CC2)c1	2
COc1ccc(-n2cnnc2SCCC#N)cc1	0
CCC(=O)Nc1cc2nn(-c3ccccc3)nc2cc1Cl	0
CC1CNCCN1S(=O)(=O)c1cccc2cnccc12 (stereo not given)	5
Cc1ccc(Cn2nnnc2CN2CCC(O)(c3ccccc3F)CC2)cc1	0
COc1ccc(-n2nnnc2SCC(=O)c2ccc(O)c(O)c2)cc1	0
C=CCOc1ccc(CN(C)CC(=O)N(CC(C)C)c2c(N)n(CC(C)C)c(=O)[nH]c2=O)cc1	0
O=C(CN1CCN(Cc2ccccc2)CC1)NCC1COc2ccccc2O1 (stereo not given)	0
Cc1nc(NCc2ccccn2)c2ccccc2n1	7
Cc1ccc(NC(=O)c2ccco2)c(NC(=O)c2cccs2)c1	0
NC(=O)CSc1cn(CCNC(=O)c2cccs2)c2ccccc12	0
CCOC(=O)c1ccccc1NC(=O)c1ccc2c(=O)n3c(nc2c1)CCCCC3	0
COc1ccc(N2C(=O)CCC(C(=O)N3CCCCC3)C2c2ccc(OC)c(OC)c2)cc1 (stereo not given)	6
CN(C)CCCN1c2ccccc2Sc2ccc(Cl)cc21	0
Cc1nc2nc(SCC(=O)NCc3ccco3)nn2c(C)c1Cc1ccccc1	0
